Source: PubChem BioAssay (National Center for Advancing Translational Sciences (NCATS))
KDM5B inh – Primary screen for KDM5B Histone Demethylases FDH-coupled qHTS; Lysine-specific demethylase 5B (Homo sapiens), Q9UGL1; KDM5B demethylase, FDH-coupled NADH fluorescence (FDH is formaldehyde dehydrogenase); Potency, µM (series often up to 57.7 µM), actives largely listed as inhibitors; 220,000 compounds, 2.6% hits; note: potency is the fitted concentration of half-maximal effect; 0% is about no effect; nearly all actives have a fitted effect of over 70% in size
Target sequence (Q9UGL1 whole entry, looked up): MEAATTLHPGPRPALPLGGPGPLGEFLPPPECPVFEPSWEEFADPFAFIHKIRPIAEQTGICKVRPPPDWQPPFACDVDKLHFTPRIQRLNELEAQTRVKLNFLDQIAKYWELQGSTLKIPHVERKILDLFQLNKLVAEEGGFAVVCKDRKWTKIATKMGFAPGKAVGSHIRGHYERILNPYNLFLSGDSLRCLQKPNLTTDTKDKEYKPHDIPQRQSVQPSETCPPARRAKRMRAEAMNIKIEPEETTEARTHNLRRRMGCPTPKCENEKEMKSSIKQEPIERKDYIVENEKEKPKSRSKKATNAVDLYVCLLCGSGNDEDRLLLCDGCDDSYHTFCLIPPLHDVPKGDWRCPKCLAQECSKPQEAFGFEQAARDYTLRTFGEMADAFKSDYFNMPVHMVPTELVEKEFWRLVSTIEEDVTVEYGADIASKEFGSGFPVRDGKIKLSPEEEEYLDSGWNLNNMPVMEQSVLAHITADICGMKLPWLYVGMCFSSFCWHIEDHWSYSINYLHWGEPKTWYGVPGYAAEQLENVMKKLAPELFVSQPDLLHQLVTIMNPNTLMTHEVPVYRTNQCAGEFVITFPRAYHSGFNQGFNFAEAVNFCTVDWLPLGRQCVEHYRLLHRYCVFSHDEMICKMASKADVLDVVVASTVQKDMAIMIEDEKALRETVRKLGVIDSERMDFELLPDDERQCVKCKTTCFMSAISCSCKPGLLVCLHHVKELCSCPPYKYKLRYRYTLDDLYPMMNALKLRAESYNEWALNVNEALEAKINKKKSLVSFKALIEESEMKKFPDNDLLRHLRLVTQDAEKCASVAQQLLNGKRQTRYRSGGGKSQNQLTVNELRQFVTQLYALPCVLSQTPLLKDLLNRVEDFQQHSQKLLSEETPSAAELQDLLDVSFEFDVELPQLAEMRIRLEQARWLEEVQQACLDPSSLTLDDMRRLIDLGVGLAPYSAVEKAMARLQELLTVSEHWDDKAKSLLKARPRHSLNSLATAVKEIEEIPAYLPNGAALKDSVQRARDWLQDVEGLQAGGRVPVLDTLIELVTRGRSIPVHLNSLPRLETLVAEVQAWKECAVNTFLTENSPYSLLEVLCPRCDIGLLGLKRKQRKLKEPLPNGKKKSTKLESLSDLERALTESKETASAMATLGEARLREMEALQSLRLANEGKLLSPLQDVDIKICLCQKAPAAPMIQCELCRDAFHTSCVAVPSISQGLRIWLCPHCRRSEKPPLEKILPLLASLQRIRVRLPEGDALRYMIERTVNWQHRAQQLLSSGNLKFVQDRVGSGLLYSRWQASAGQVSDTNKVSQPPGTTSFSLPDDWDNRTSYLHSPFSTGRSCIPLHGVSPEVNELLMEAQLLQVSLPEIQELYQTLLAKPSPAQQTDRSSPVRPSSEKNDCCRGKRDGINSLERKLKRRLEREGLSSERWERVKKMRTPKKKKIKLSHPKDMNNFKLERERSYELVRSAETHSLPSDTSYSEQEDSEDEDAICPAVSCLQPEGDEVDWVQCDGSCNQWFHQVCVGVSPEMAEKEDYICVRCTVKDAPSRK
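Inhibition is measured as reduced NADH fluorescence generation from FDH coupling to formaldehyde release. Truncated KDM5BΔAP at 200 nM final acts on H3K4me3 peptide (12.5 µM in substrate mix) in pH 7.5 HEPES buffer with Tween-20, 30 min, room temperature.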
IP6K1 inhibitor – Primary qHTS assay for small molecule inhibitors of Inositol hexaphosphate kinase 1 (IP6K1) | Inositol hexakisphosphate kinase 1 (Homo sapiens), Q92551 | IP6K1 kinase, ADP-Glo luminescence, 2 h; hits give low values | activity change, % (series mostly up to about 58 µM) | 140,000 compounds, 0.81% hits | AID 1645851, 2021; in the data active = activity change below about -25%; note: % is set by controls: 0 for no effect and ±100 for the full control effect
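ADP-Glo luminescence measures ADP made by human IP6K1 during a 2 h RT reaction with ATP/IP6 (mix at 1.3 mM/130 uM); top library doses 57.5 and 19.1 uM final.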
HEK293 viab – GF-AFC viability counterscreen for inhibitors of alpha-synuclein gene (SNCA) expression. HEK-293-SNCA-luc viability, GF-AFC fluorescence, 24 h. Potency, µM (titrated, usually from 57.1 µM), for inactives: at the highest dose activity change, negative = cytotoxicity, usual class: cytotoxic. 150,000 compounds, 0.12% hits. AID 1671193, 2021;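 note: potency is the fitted concentration of half-maximal effect; 0% = DMSO-treated cells and -100% = medium-only wells without cells; nearly all actives have a fitted effect of over 30% in size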
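Cytotoxicity counterscreen: after 24 h compound treatment of genome-edited SNCA-luciferase HEK-293 cells, live-cell protease substrate GF-AFC read by fluorescence after 30 min; activity scaled between DMSO (0%) and medium-only (-100%), curves Hill-fitted.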
SNCA expr inh – Primary qHTS assay for inhibitors of alpha-synuclein gene (SNCA) expression; HEK-293 SNCA-luciferase knock-in, luminescence, 24 h; Potency, µM (titrated, usually from 57.2 µM), for the others: top-dose activity change, negative = inhibition, hits mostly inhibitors; 140,000 compounds, 0.17% hits; AID 1671194, 2021;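 note: potency is the fitted concentration of half-maximal effect; plate controls were DMSO cells for no effect and cell-free wells for full effect; nearly all actives have a fitted effect of over 45% in size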
* hit, by the source's call; [ ] = dose if it differs, or a comment. The list is not random: actives were taken first. Their share in the collection is about 2.8%. Unless noted, calls come from the whole dose curve; as a rule, active = well fitted curve in the direction sought with a large enough effect; inconclusive = small, poorly fitted or top-dose-only effect, or another doubt; inactive = no such curve, though single readings can be large; an effect the other way counts as inactive or inconclusive.

`Cc1cn2nc(-c3nc(C4CCCN(C(=O)c5ccc(C)s5)C4)no3)cc2c(=O)[nH]1` (configuration not stated) gave KDM5B inh 28.2µM*, IP6K1 inhibitor -15.7, HEK293 viab -1.6% and SNCA expr inh 41.6%.
For COc1ccccc1-c1cc2c(nc1-c1ccccc1)nc(C(=O)NC1CCN(C)CC1)n2C the results were KDM5B inh 28.2µM*, IP6K1 inhibitor 5.5, HEK293 viab inconclusive and SNCA expr inh -5.8%.
CCOC(=O)C1CCN(C(=O)Cn2nc(C)n3c(cc4c(OC)cccc43)c2=O)CC1 was read as KDM5B inh inconclusive, IP6K1 inhibitor -22.1, HEK293 viab 7.2% and SNCA expr inh 15.7%.
For Cc1ccc(-c2noc([C@@H]3Cc4nc[nH]c4CN3CC3CCCCC3)n2)cc1 the results were KDM5B inh inconclusive, IP6K1 inhibitor -13.9, HEK293 viab -17.8%[87.6 µM] and SNCA expr inh -2.8%[87.6 µM].
Screening CCc1ccc(C(=O)COC(=O)Cc2ccsc2)cc1 returned KDM5B inh inactive.
For Cc1ccc(-c2ccc3nnc(CNC(=O)c4cccnc4)n3n2)cc1 the results were KDM5B inh 31.6µM*, IP6K1 inhibitor -5.6, HEK293 viab -15.3% and SNCA expr inh -15.1%.
`COCc1ccc2c(c1)c(OC(C)(C)C(=O)NCC1CCOCC1)nn2CCC(C)C` gave KDM5B inh 35.5µM*, IP6K1 inhibitor 5.2, HEK293 viab -6.2%[87.6 µM] and SNCA expr inh -26.5%[87.6 µM].
COc1cccc(CN2CCOC3CCN(C(=O)c4ccccc4)CC3C2=O)c1 (configuration not stated) was read as KDM5B inh inactive, IP6K1 inhibitor -6.5, HEK293 viab -15.3%[87.6 µM] and SNCA expr inh inconclusive.
For Cc1ccc(Nc2ncncc2-c2nc(-c3ccccc3)no2)c(C)c1 the results were KDM5B inh inactive, IP6K1 inhibitor 2.8, HEK293 viab 2.6% and SNCA expr inh -17.4%.
Screening CNC(=O)c1cc(C2CC2)nc2c1c(C1CCN(C(=O)N(C)C)CC1)nn2C returned IP6K1 inhibitor -7.2.
For COc1cccc(-c2ncc(CNC(=O)[C@H]3CC[C@@H](N)C3)s2)c1 the results were KDM5B inh 25.1µM*, IP6K1 inhibitor 23.3, HEK293 viab 6.1% and SNCA expr inh 37.1%.
CCOC(=O)c1[nH]c2ccccc2c1NC(=O)c1cc(Cl)ccc1Cl was read as KDM5B inh inconclusive, IP6K1 inhibitor -16.9, HEK293 viab -19.5% and SNCA expr inh -2.0%.
`O=C(c1cccc(F)c1)N1CCC2(CC1)N=C(c1ccc(Cl)cc1)NO2` gave KDM5B inh 20µM*, IP6K1 inhibitor 2.2, HEK293 viab -3.9% and SNCA expr inh 5.6%.
`CC1=C[C@@H](CN2CCC(C)CC2)[C@H](C(C)C)C[C@H]1Cc1nnc(-c2cccnc2)o1` gave KDM5B inh inactive, IP6K1 inhibitor -10.1, HEK293 viab -27.7%[87.6 µM] and SNCA expr inh 4.2%[87.6 µM].
`CCOc1ccccc1CN1CCN(C(=O)c2ccccn2)CC1CCO` (configuration not stated) gave KDM5B inh 20µM*, IP6K1 inhibitor -2.6, HEK293 viab -9.3% and SNCA expr inh 10.2%.
`CCc1ccc([S+](=O)([O-])c2nnn3c2nc(NCCCOC)c2ccccc23)cc1` gave KDM5B inh 89.1µM*, IP6K1 inhibitor -4.8, HEK293 viab 5.1% and SNCA expr inh 7.4%.
For COc1ccc(CCNC(=O)C2CCN(c3nc4ccccc4nc3C(F)(F)F)CC2)cc1OC the results were KDM5B inh inactive, IP6K1 inhibitor -0.4, HEK293 viab 7.8% and SNCA expr inh 8.4%.
For COc1ccc(-c2cc(C(=O)NCc3cccnc3)c3c(c2)N(C)CCO3)cn1 the results were KDM5B inh inconclusive, IP6K1 inhibitor -21.4, HEK293 viab -7.2%[87.6 µM] and SNCA expr inh 2.3%[87.6 µM].
Screening Cc1ccc(Nc2ccnc(N3CCCN([S+](=O)([O-])c4cccs4)C3)n2)cc1 returned IP6K1 inhibitor -15.0, HEK293 viab 5.9%[12.5 µM] and SNCA expr inh 10.3%.
O=C(Nc1cccc(OCC2CCCO2)c1)C1CCC1 (configuration not stated) was read as KDM5B inh inactive.
COc1cccc(-c2ccc(C(=O)O)cc2)c1 was read as KDM5B inh 112µM*, IP6K1 inhibitor -19.9, HEK293 viab -3.6%[87.6 µM] and SNCA expr inh 42.3%[87.6 µM].
Screening COCCCNc1nc2c([S+](=O)([O-])c3ccc(OC)cc3)nnn2c2ccccc12 returned KDM5B inh 31.6µM*, IP6K1 inhibitor 15.1, HEK293 viab 3.5% and SNCA expr inh 33.9%.
For COc1ccc(-c2nnc3ccc(NC4CCCCC4)nn23)nc1 the results were KDM5B inh 31.6µM*, IP6K1 inhibitor 5.3, HEK293 viab -3.9%[87.6 µM] and SNCA expr inh 6.1%[87.6 µM].
For O=C(c1ccccc1F)N1CCCC2(C1)NC(=O)N(Cc1ccc(Cl)cc1)C2=O (configuration not stated) the results were KDM5B inh inactive, IP6K1 inhibitor 5.9, HEK293 viab 3.2% and SNCA expr inh inconclusive.
Cc1ccc(-c2cc3c(nc2-c2ccccc2)nc(C(=O)NCCN(C)C)n3C)cc1 was read as KDM5B inh inactive, IP6K1 inhibitor 8.9, HEK293 viab -22.0%[87.6 µM] and SNCA expr inh 8.3%[87.6 µM].
For COc1ccc(C(=O)Cn2c(=O)c(-c3cc(C)ccc3NC(C)=O)nc3ccccc32)cc1 the results were KDM5B inh inconclusive, IP6K1 inhibitor -15.0, HEK293 viab inconclusive and SNCA expr inh -4.9%.
For COc1ncccc1-c1cnc2n[nH]c(-c3ccccc3)c2n1 the results were KDM5B inh 35.5µM*, IP6K1 inhibitor 16.8, HEK293 viab -6.2%[87.6 µM] and SNCA expr inh -15.7%[87.6 µM].
For COc1ccc(CN2C[C@H](O)C[C@H]2c2nc(-c3ccc(OC)cc3)no2)cc1 the results were KDM5B inh inactive, IP6K1 inhibitor 12.7, HEK293 viab -5.0%[87.6 µM] and SNCA expr inh 82.9%[87.6 µM].
Screening Cc1nc2c(OCC(=O)OC(C)(C)C)cccn2c(=O)c1-c1cc(C)n(-c2ccc(Cl)cc2)n1 returned KDM5B inh 28.2µM*, IP6K1 inhibitor -7.6, HEK293 viab -2.6% and SNCA expr inh -1.9%.
`c1ccc2cc(-c3noc([C@@H]4Cc5nc[nH]c5CN4CC4CCCCC4)n3)ccc2c1` gave KDM5B inh 28.2µM*, IP6K1 inhibitor 11.4, HEK293 viab -11.7%[87.6 µM] and SNCA expr inh 39.6%[87.6 µM].
`O=C(O)C1=NOC2CN(Cc3cccc(C(F)(F)F)c3)CC12` (configuration not stated) gave KDM5B inh 100µM*, IP6K1 inhibitor 0.8, HEK293 viab 4.9% and SNCA expr inh 6.7%.
For COCCNc1nc2c([S+](=O)([O-])c3ccc(OC)cc3)nnn2c2ccccc12 the results were KDM5B inh inconclusive, IP6K1 inhibitor 3.3, HEK293 viab 1.7% and SNCA expr inh 6.3%.
